Source: PubChem BioAssay (EPA / NIEHS)
Values joined by “and” are separate entries in the source; they are usually repeats but may differ in a detail not shown here. Equal entries are not always repeated. Active and inactive are the calls of the source. How the source made its calls: active means hit-call score of the fitted dose curve at least 0.9, where 1 is the maximum; inactive means score below 0.9.

Assay: APR_HepG2_CellLoss_24hr: Apredica 24-hour HepG2 Assay for Cell Loss (AID 2282908);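 on AC50: fit in both directions so a hit may be cell loss or gain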
Details: high-content imaging
In short: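 10-pt dose, 0.39–200 uM, n=2/plate; DMSO 0.5% v/v final as negative control. Fix 3.7% formaldehyde 30 min RT, permeabilize 0.5% Triton X-100, stain Hoechst 33342 2 ug/mL, image 20x. Nuclear count, bidirectional fit vs DMSO.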

Compound | AC50 | outcome
C#C[C@]1(O)CC[C@H]2[C@@H]3CCc4cc(O)ccc4[C@H]3CC[C@@]21C | 24.3 µM (active) | 
O=C(c1ccc(OCCN2CCCCC2)cc1)c1c(-c2ccc(O)cc2)sc2cc(O)ccc12 |  | inactive
C[C@]12CC[C@@H]3c4ccc(O)cc4CC[C@H]3[C@@H]1CC[C@@H]2O | 18.7 µM (active) | 
CC/C(=C(\c1ccccc1)c1ccc(OCCN(C)C)cc1)c1ccccc1 | 14.5 µM (active) and 17.8 µM (active) | 

Assay: APR_HepG2_MicrotubuleCSK_24hr: Apredica 24-hour HepG2 Assay for Microtubule CSK Stabilty (AID 2282909)
Details: HepG2 microtubule cytoskeleton imaging, actives raise or lower the signal
Method: APR_HepG2_24hr is a cell-based, multiplexed-readout assay that uses HepG2, a human liver cell line, with measurements taken at 24 hours after chemical dosing in a 384-well plate.APR_HepG2_MicrotubuleCSK_24hr is one of 10 assay component(s) measured or calculated from the APR_HepG2_24hr assay. It is designed to make measurements of protein conformation, a form of conformation reporter, as detected with fluorescence intensity signals by HCS Fluorescent Imaging technology.Data from the assay component APR_HepG2_MicrotubuleCSK_24hr was analyzed into 1 assay endpoint. This assay endpoint, APR_HepG2_MicrotubuleCSK_24hr, was analyzed with bidirectional fitting relative to DMSO as the negative control and baseline of activity. Using a type of conformation reporter, measures of protein for gain or loss-of-signal activity can be used to understand the signaling at the cellular-level. Furthermore, this assay endpoint can be referred to as a primary readout, because this assay has produced multiple assay endpoints where this one serves a signaling function. To generalize the intended target to other relatable targets, this assay endpoint is annotated to the cell morphology intended target family, where the subfamily is cell conformation.
Cells were treated with dimethyl sulfoxide (DMSO) as a solvent control at a final concentration of 0.5% v/v or with compounds in DMSO with a resulting final DMSO concentration of 0.5% v/v. Compound treatment was done at concentrations of 0.39, 0.78, 1.56, 3.12, 6.24, 12.5, 25, 50, 100, and 200 uM in duplicate on each plate. Cells were treated with compounds for 1, 24, or 72 hr. Carbonyl […] m-chloro-phenylhydrazone (CCCP) and taxol were used as positive controls for mitochondrial function and cytoskeletal stability, respectively; DMSO served as the negative control for this experiment. Cells were fixed by the direct addition of 50 uL formaldehyde in Hank's Balanced Salt Solution (HBSS) to a final concentration of 3.7%. After incubation in the fixation medium for 30 min at room temperature (293-298 K), cells were rinsed twice with HBSS and treated with cell permeabilization buffer (16 uL of 0.5% Triton X-100) for 10 min at room temperature (293-298 K) before labeling. For mitochondrial membrane potential and mitochondrial measurements, pre-fixed cells were incubated with 50 uL of MitoTracker Red CMXRos (Invitrogen) at a concentration of 250 nM for 30 min before fixation. In the remaining cases, post-fixed cells were labeled by incubation with a multiplexed mixture of primary antibodies in HBSS for 60 min at room temperature (293-298 K) to detect immunoreactivity of c-Jun (1:500), phospho-histone H3 (1:100), phospho-histone H2A.x (1:200), p53 (1:400), alpha-tubulin (1:200) and Hoechst 33342 (2 ug/mL). […]

Compound | outcome | AC50
C#C[C@]1(O)CC[C@H]2[C@@H]3CCc4cc(O)ccc4[C@H]3CC[C@@]21C | inactive | 
O=C(c1ccc(OCCN2CCCCC2)cc1)c1c(-c2ccc(O)cc2)sc2cc(O)ccc12 | inactive | 
C[C@]12CC[C@@H]3c4ccc(O)cc4CC[C@H]3[C@@H]1CC[C@@H]2O |  | 32.4 µM (active)
CC/C(=C(\c1ccccc1)c1ccc(OCCN(C)C)cc1)c1ccccc1 |  | 35.4 µM (active) and 44.5 µM (active)
